Source: PubChem BioAssay (National Center for Advancing Translational Sciences (NCATS))
Shown are actives, neighbours in structure and some others; about 3% of the full set was active somewhere.
S16 viability: toxic to S16 Pmp22-F2sN Schwann cells | S16 Pmp22-F2sN Schwann cells viability, CellTiter-Glo, 24 h | Potency, µM (titrated, usually from 57.5 µM), without a hit: top-dose activity change, negative = cytotoxicity, actives largely listed as cytotoxic | 43,000 compounds, 0.48% hits | AID 1508642; further: nearly all actives have a fitted effect of over 65% in size
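Used to flag compounds lowering reporter output through toxicity, this quantitative HTS measures ATP-based CellTiter-Glo luminescence in S16 Pmp22-F2sN Schwann cells after 24 h compound exposure at 37C.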
p53null 32C tox: p53 null cell cytotoxicity, permissive temperature | H1299-neo p53 null cells, ATP luminescence, 24 h, 32C | Potency, µM (series often up to 46.1 µM), for the others: top-dose activity change, negative = cytotoxicity, hits mostly cytotoxic | 55,000 compounds, 0.62% hits;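 further: 0% = DMSO only and -100% = full killing by 100 µM tamoxifen; nearly all actives have a fitted effect of over 55% in size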
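Overnight 37C seeding (600 cells/well) of H1299-neo preceded a 24 hr, 32C exposure to compounds up to 46 uM. ATP levels, read by luminescence after 20 min at RT, indicated surviving cells.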
OvCa metastasis: blocks SKOV3ip1 adhesion and invasion in omental model. SKOV3ip1-GFP adhesion/invasion on 3D omental model, fluorescence. Potency, µM (highest dose often 45.8 µM), for the others: at the top dose activity change, negative = inhibition, actives largely listed as inhibitors. 46,000 compounds, 0.1% hits;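 further: plate controls were DMSO wells for no effect and tomatine positive control wells for full effect; nearly all actives have a fitted effect of over 65% in size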
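qHTS, 4-pt dose (0.36-46 umol/L); SKOV3ip1-GFP, 1,200 cells/well, no FBS; primary omental fibroblast/mesothelial co-culture 48 h pre-grown; 2 h RT + 16 h 37 C; PBS wash, 4% PFA; GFP count 488/509 nm.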
PMP22 txn: modulates PMP22 transcription in S16 Schwann cells; S16 Pmp22-F2sN Schwann cells (luciferase reporters placed in the Pmp22 gene), FLuc/NLuc coincidence luminescence, 24 h; 43,000 compounds, 2% hits; Potency, µM (titrated, usually from 57.5 µM), for the others: at the top dose activity change, negative = inhibition, actives largely listed as inhibitors; AID 1508649; active means clear falling dose curves in both reporters; inconclusive means both reporters move, but less clearly or upward; inactive means either reporter flat; the % is the NLuc reporter signal
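S16(c9) Schwann cells with FLuc/NLuc coincidence reporter in the Pmp22 3' UTR; compounds pin-transferred, 24 h at 37C. Dual-luciferase read: FLuc first, then NLuc after Stop&Glo, each 10 min at room temperature.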
pS6 MEF inh: reduces mTORC1 signaling in Tsc2 and p53 null MEF cells; Tsc2-/- p53-/- MEF, phospho-rpS6 immunofluorescence/PI, 24 h; Potency, µM (top dose mostly 38.3 µM), for the others: at the highest dose activity change, negative = inhibition, actives largely listed as inhibitors; 44,000 compounds, 0.78% hits; AID 493208;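 further: plate controls were DMSO for no effect and rapamycin for full effect; nearly all actives have a fitted effect of over 50% in size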
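Tsc2-/-, p53-/- MEFs (empty-vector stable line) in DMEM + 10% FBS were treated with compounds 24 h at 37 degree Celsius, fixed, and immunostained for phospho-rpS6 (Alexa-488) with propidium iodide counterstain. Laser-scanning cytometry gave % positive cells, normalized against 7.5 nM rapamycin and DMSO.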
p53null 39C kill: p53 null cell cytotoxicity, nonpermissive temperature | H1299 p53-null (neo) cells, 39C, ATPlite viability, 24 h | Potency, µM (top dose mostly 46.1 µM), for inactives: at the highest dose activity, negative = cell killing, actives largely listed as cytotoxic | 55,000 compounds, 0.97% hits;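 further: 0% = DMSO only and -100% = full killing by 100 µM tamoxifen; nearly all actives have a fitted effect of over 50% in size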
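H1299 lung cancer cells, p53-null (H1299-neo) or expressing p53 A138V (H1299-p53A138V), were plated overnight at 37C, then exposed to compounds at up to 46 uM for 24 hr at 39C. Viability was read by ATP-based luminescence.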
An asterisk follows results filed as active; [ ] = another dose, or the depositor's remark. Unless noted, the call rests on the fitted dose curve; in most records, active means well fitted curve in the direction sought with a large enough effect; inconclusive means small, poorly fitted or top-dose-only effect, or another doubt; inactive means no such curve, though single readings can be large; an effect the other way counts as inactive or inconclusive. Unless noted, on the % scale 0 is the no-effect control and ±100 the full control effect; potency means the concentration at half of the fitted maximal effect.

COc1ccc(NC(=O)c2nnn(CC(=O)Nc3ccc(C)c(C)c3)c2N)cc1OC was read as S16 viability -3.6%, p53null 32C tox 1.2%, OvCa metastasis -13.9%, PMP22 txn 14.8%, pS6 MEF inh -18.4% and p53null 39C kill 7.3%.
`CCN1CCN(CCCNC(=O)c2cc3c(s2)-c2c(C)cccc2OC3)CC1` gave S16 viability 25.1µM*, p53null 32C tox -6.6%, OvCa metastasis -5.2%, PMP22 txn inconclusive, pS6 MEF inh inconclusive and p53null 39C kill inconclusive.
Cc1ccc(O)c(NC(=O)c2noc3c2CCCCC3)c1 was read as S16 viability -4.9%, p53null 32C tox 12.6µM*, OvCa metastasis inactive, PMP22 txn inconclusive, pS6 MEF inh -14.0% and p53null 39C kill 12.6µM*.
`Cc1cncn1CCc1nc2c3ccccc3nc(SCC(=O)Nc3ccc(F)cc3)n2n1` gave S16 viability 5.0%, p53null 32C tox -1.7%, OvCa metastasis 0.6%, PMP22 txn -19.9%, pS6 MEF inh 0.2% and p53null 39C kill -2.1%.
`COC(=O)c1c(SCC(=O)Nc2cccc(Cl)c2C)[nH]c2ccccc2c1=O` gave S16 viability -6.8%, p53null 32C tox -14.6%, OvCa metastasis inactive, PMP22 txn -71.8%, pS6 MEF inh 0.0% and p53null 39C kill 10µM*.
COc1ccc(S(=O)(=O)NCC(c2ccco2)S(=O)(=O)c2ccc(C)cc2)cc1C (configuration not stated) was read as S16 viability inconclusive, p53null 32C tox -1.4%, OvCa metastasis 3.1%, PMP22 txn inconclusive, pS6 MEF inh -3.7% and p53null 39C kill -27.9%.
CCc1ccc(C2=CC(c3cccc(C)c3)n3c(nc4ccccc43)N2)cc1 (configuration not stated) was read as S16 viability inconclusive, p53null 32C tox 10µM*, OvCa metastasis -6.9%, PMP22 txn inconclusive, pS6 MEF inh -4.3% and p53null 39C kill 10µM*.
Screening CCCNC(=O)CSc1c2c(nc3ccc(Cl)cc13)CCCC2 returned S16 viability 16.1%, p53null 32C tox 27.6%, OvCa metastasis -13.3%, PMP22 txn inconclusive, pS6 MEF inh inconclusive and p53null 39C kill 57.0%.
For O=C(Nc1nnc(SCC(=O)N2CCCc3ccccc32)s1)c1ccccc1 the results were p53null 32C tox 7.94µM*.
`Cc1cccc(NC(=O)CSc2nnc(-c3ccccc3C)o2)c1` gave p53null 32C tox -20.3% and p53null 39C kill 10µM*.
For CCCCNC(=O)c1c(C)oc2ncn(CC(C)C)c(=O)c12 the results were S16 viability inconclusive, p53null 32C tox -0.1%, OvCa metastasis 0.8%, PMP22 txn 10.6µM*, pS6 MEF inh -20.4% and p53null 39C kill 3.4%.
Screening CC(C)c1onc(-c2c(Cl)cccc2Cl)c1COc1ccc(C=Cc2cccc(C(=O)O)c2)c(Cl)c1 returned OvCa metastasis 25.7%.
For Cc1ccc(CCNC(=O)c2c(C)oc3ncn(CC(C)C)c(=O)c23)cc1 the results were S16 viability -5.2%, p53null 32C tox 9.4%, OvCa metastasis -10.8%, PMP22 txn inconclusive, pS6 MEF inh -8.4% and p53null 39C kill 3.3%.
Screening CCCN(C(=O)Cn1nc(Cc2cccnc2)c2ccccc2c1=O)c1ccc(C(C)C)cc1 returned S16 viability -9.1%, p53null 32C tox inconclusive, OvCa metastasis -1.5%, PMP22 txn inconclusive, pS6 MEF inh -10.1% and p53null 39C kill inconclusive.
For COc1ccc2c3n(c(=NC(=O)c4cccnc4)nc2c1OC)CCN3 the results were OvCa metastasis -8.4%.
For CCOc1ccc(C2=CC(c3cccc(Br)c3)n3c(nc4ccccc43)N2)cc1Cl (configuration not stated) the results were S16 viability -19.8%, p53null 32C tox -0.9%, OvCa metastasis 0.9%, PMP22 txn inconclusive, pS6 MEF inh -7.1% and p53null 39C kill 10.1%.
Screening COc1ccc(CCC(=O)Nc2nc3ccc(Cl)cc3s2)cc1OC returned OvCa metastasis 17.6%.
For COc1cccc([C@@H](C)NCCCc2ccccc2Cl)c1 the results were OvCa metastasis -14.5%.
`COc1ccc(/C=N/Nc2nncc3ccccc23)cc1` gave p53null 32C tox 4.47µM*.
Screening COc1ccc(OC)c(NC(=O)Nc2cccc(OCc3cc(=O)n4cc(C)ccc4n3)c2)c1 returned S16 viability 15.3%, p53null 32C tox 10µM*, OvCa metastasis 18.9%, PMP22 txn -7.3%, pS6 MEF inh 2.0% and p53null 39C kill inconclusive.
For O=C(Nc1ccc(OC(F)(F)F)cc1)c1sccc1NCc1ccnc2ccccc12 the results were OvCa metastasis 1.4%.
COc1ccccc1N1CCN(Cc2cc(COC(C)C)c3cccnc3c2O)CC1 was read as S16 viability 7.08µM*, p53null 32C tox 15.8µM*, OvCa metastasis inconclusive, PMP22 txn 3.5µM*, pS6 MEF inh 5.85µM* and p53null 39C kill 1.58µM*.
`Oc1ccccc1-c1nc(/C=C/c2ccccc2Cl)no1` gave S16 viability -2.0%, p53null 32C tox 10µM*, OvCa metastasis -13.8%, PMP22 txn inconclusive, pS6 MEF inh -5.4% and p53null 39C kill 10µM*.
`Cc1ccc(C)c(S(=O)(=O)NCC(c2ccco2)S(=O)(=O)c2ccc(F)cc2)c1` (configuration not stated) gave S16 viability 2.3%, p53null 32C tox 39.0%, OvCa metastasis 0.6%, PMP22 txn -4.9%, pS6 MEF inh 7.36µM* and p53null 39C kill inconclusive.
`COc1cccc(C2=CC(c3ccccc3F)n3c(nc4ccccc43)N2)c1` (configuration not stated) gave S16 viability inconclusive, p53null 32C tox 11.2µM*, OvCa metastasis 1.7%, PMP22 txn inconclusive, pS6 MEF inh 0.1% and p53null 39C kill inconclusive.
Screening COc1ccc(NC(=O)CSc2nnc(-c3ccc(C)cc3)o2)cc1 returned S16 viability -3.0%, p53null 32C tox -9.0%, OvCa metastasis inactive, PMP22 txn -36.8%, pS6 MEF inh -4.4% and p53null 39C kill 15.5%.
